A short description of assay [1]: qHTS assay to identify small molecule agonists of the vitamin D receptor (VDR) signaling pathway - cell viability counter screen (AID 743224). Also: series mostly up to about 63 µM; nearly all actives have a fitted effect of over 50% in size. In short, it runs like this:
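Cells: VDR-bla, 2,000/well, settled 4 h. Treatment: compounds in DMSO, 16 h, 37C/5% CO2. Readout: CellTiter-Glo luminescence after 30 min RT.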

Assay [2] in a line: qHTS assay to identify small molecule antagonists of the vitamin D receptor (VDR) signaling pathway - cell viability counter screen (AID 743225). Also: nearly all actives have a fitted effect of over 50% in size. In short, it runs like this:
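Luminescent cell viability (CellTiter-Glo) in VDR-bla HEK 293T cells after 16 h compound exposure at 37C in the presence of 3 nM final 1-alpha,25-dihydroxy vitamin D3.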

Assay [3] can be described thus: qHTS assay to identify small molecule agonists of the NFkB signaling pathway (AID 1159509; active = well fitted curve in the direction sought with a large enough effect in the signal ratio in the repeat runs, not every such curve was filed as active; the % refers to the signal ratio; also: series mostly up to about 61 µM). Put shortly:
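Agonist activity was read as beta-lactamase-driven FRET change (460 and 530 nm emission, 405 nm excitation) following 1.5 hr substrate loading at room temperature. Beforehand, ME-180 NFkB-bla reporter cells were treated with compounds for 5 hr at 37 C.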

Assay [4] can be described thus: qHTS assay to identify small molecule agonists of the NFkB signaling pathway - cell viability counter screen (AID 1159515; calls by dose curve; also: series mostly up to about 61 µM; nearly all actives have a fitted effect of over 55% in size). Put shortly: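 Cells are seeded (2,000 NFkB-bla ME-180 per well), rested overnight, and dosed with DMSO-dissolved compounds for 5 hr at 37 C. Viability is then read by CellTiter-Glo luminescence after 30 min at room temperature.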
The nature of assay [5]: qHTS assay to identify small molecule agonists of the endoplasmic reticulum stress response signaling pathway (AID 1159516; active = well fitted activation curve with a large enough effect in the signal ratio in the repeat runs, not every such curve was filed as active; the % refers to the signal ratio). In short, it runs like this:
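Cells are seeded at 1,500 per well and incubated overnight. Compounds in DMSO are added for 5 hr at 37 C, then beta-lactamase FRET substrate for 2 hr at room temperature, and fluorescence at 460 and 530 nm is measured.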

A short description of assay [6]: qHTS assay to identify small molecule antagonists of the retinoid-related orphan receptor gamma (ROR-gamma) signaling pathway - cell viability counter screen (AID 1159520). Also: nearly all actives have a fitted effect of over 50% in size. Also: potency is read from the fitted curve at half-maximal effect. In short, it runs like this: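 Tet-on ROR gamma CHO cells (1,000/well) were plated 4 hr, given compounds in DMSO for 2 hr at 37 C, then induced with 1 uM final doxycycline for 16 hr. Viability was read as ATP by CellTiter-Glo luminescence after 30 min.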

In assay [7] the target is Nuclear receptor ROR-gamma (Homo sapiens) (UniProt P51449). Description: qHTS assay to identify small molecule antagonists of the retinoid-related orphan receptor gamma (ROR-gamma) signaling pathway (AID 1159521; also: nearly all actives have a fitted effect of over 50% in size; also: potency is read from the fitted curve at half-maximal effect). In short, it runs like this: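 CHO cells expressing RORγ under a TET-on promoter, luciferase under RORE control. Dox 1 uM final, 16 h; compounds added 2 h prior. Luminescence decrease measured.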

Assay [8] is described as follows: qHTS assay to identify small molecule agonists of the AP-1 signaling pathway - cell viability counter screen (AID 1159525; calls by dose curve; also: nearly all actives have a fitted effect of over 55% in size). Put shortly:
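Each titration point was normalised to DMSO and tetra n-octyl ammonium bromide controls. The read was Cell Titer Glo luminescence after 30 min at RT, following 5 h compound exposure of ME-180 AP-1-bla cells at 37 °C.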

A short description of assay [9]: qHTS assay to identify small molecule agonists of the AP-1 signaling pathway (AID 1159526; calls by dose curve).
Assay [10] is described as follows: qHTS assay to identify small molecule agonists of the endoplasmic reticulum stress response signaling pathway - cell viability counter screen (AID 1159517; calls by dose curve; also: nearly all actives have a fitted effect of over 50% in size; also: potency is read from the fitted curve at half-maximal effect). In short, it runs like this: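 Cpd-treated ESRE-bla HeLa (5 hr, 37 C) → LiveBLAzer 2 hr RT → CellTiter-Glo 30 min RT → luminescence.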

Each structure is given as a SMILES string. Results filed as inconclusive are left out. The source made the active and inactive calls. Unless noted, calls follow the shape of the dose curve; as a rule, active = well fitted curve in the direction sought with a large enough effect in the repeat runs; inconclusive = weak or mixed curves; inactive = no such curve, though single readings can be large; an effect the other way counts as inactive or inconclusive.

For the compound `O=C1CN=C(c2ccccc2)c2cc(Cl)ccc2N1CC1CC1`, the Potency entry in assay [1], in assay [2], in assay [4], in assay [6], in assay [7] and in assay [8] was “inactive” throughout. Besides, the outcome in assay [3], in [5] and in assay [9] was inactive.

`O=C(NCc1cccnc1)Nc1ccc([N+](=O)[O-])cc1`: the Potency entry in assay [1], in assay [4], in assay [10], in [6], in assay [7] and in assay [8] was “inactive” each time. The call in assay [3] and in [9] was inactive.

With `CC(Cl)C(C)Cl` (stereo not drawn), the Potency entry in assay [1], in assay [2], in assay [4], in [6], in [7] and in [8] was “inactive” each time. The compound was classed as inactive in [3], in assay [5] and in assay [9].

As to `COC(=O)c1cncn1C(C)c1ccccc1` (stereo not drawn), the Potency entry in assay [1], in assay [4], in assay [6], in assay [7] and in [8] was “inactive” each time. In addition, the compound was called inactive in assay [3], in assay [5] and in assay [9].

For the compound `ClCCCCBr`, the Potency result in [1], in assay [2], in assay [4], in [6], in [7] and in assay [8] was “inactive” each time. Moreover, the call in assay [3], in [5] and in [9] was inactive.

For the compound `C=CCOC(C)=O`, the Potency result in assay [1], in [2], in [4], in assay [6], in assay [7] and in assay [8] was “inactive” each time. In addition, the outcome in assay [3], in assay [5] and in assay [9] was inactive.

As for `Nc1nc(N)nc(N)n1`, the Potency result in assay [1], in [2], in assay [4], in assay [6], in [7] and in assay [8] was “inactive” throughout. For the same compound, the compound was classed as inactive in assay [3], in assay [5] and in assay [9].

As to `O=C(NC(=O)c1c(F)cccc1F)Nc1ccc(OC(F)(F)C(F)OC(F)(F)F)c(Cl)c1` (stereo not drawn), the Potency result in assay [1], in assay [2], in assay [4], in assay [6], in assay [7] and in [8] was “inactive” in each case. The call in [3], in assay [5] and in assay [9] was inactive.

On to `CCCCN=C=O`, for which the Potency entry in assay [1], in assay [4], in assay [6], in assay [7] and in assay [8] was “inactive” throughout. Also, the compound was classed as inactive in assay [3], in assay [5] and in assay [9].

Turning to `c1ccc(C2CC2)c(OCC2=NCCN2)c1`, the Potency result in [1], in [2], in assay [4], in assay [6], in assay [7] and in [8] was “inactive” each time. The result in assay [3], in assay [5] and in [9] was inactive.

On to `COP(=S)(OC)Oc1cc(Cl)c(I)cc1Cl`, for which the Potency result in assay [2], in [4], in assay [6], in assay [7] and in [8] was “inactive” each time. Also, the call in [3] and in [5] was inactive.

Consider `CC(C)N(CCC(C(N)=O)(c1ccccc1)c1ccccn1)C(C)C` (stereo not drawn), for which the Potency entry in [1], in assay [4], in assay [10], in assay [6], in assay [7] and in [8] was “inactive” each time. The compound was called inactive in assay [3] and in assay [9].

Turning to `CCOC(=O)COc1cc(-c2nn(C)c(OC(F)F)c2Cl)c(F)cc1Cl`, the Potency result in assay [1], in [2], in assay [4], in assay [10], in assay [6] and in [7] was “inactive” each time. Also, the Potency entry in assay [8] is “inactive”. Moreover, the compound was classed as inactive in assay [3] and in assay [9].

As for `O=[N+]([O-])c1ccc(F)c([N+](=O)[O-])c1`, the Potency entry in [1], in [2], in [4] and in assay [8] was “inactive” each time. Further, the outcome in assay [3] and in [9] was inactive. Also, the Potency in [10] was 17.5 µM (active); in assay [6], 38.9 µM (active); in assay [7] it was 49 µM (active).

With `COC(=O)C(C)N(C(=O)Cc1ccccc1)c1c(C)cccc1C` (stereo not drawn), the Potency result in [1], in assay [2], in assay [4], in assay [10], in [6] and in [8] was “inactive” throughout. Also, the compound was called inactive in assay [3] and in assay [9].

`O=C1NCN(c2ccccc2)C12CCN(CCCOc1ccc(F)cc1)CC2`: the Potency result in [2], in assay [4], in [10], in assay [6] and in [8] was “inactive” in each case. Moreover, in [3], the result was inactive. For the same compound, in assay [7], the Potency was 23.7 µM (active).

On to `COC(=O)C(Cl)C(=O)OC`, for which the Potency entry in assay [1], in assay [2], in assay [4], in assay [10], in assay [6] and in assay [7] was “inactive” throughout. In addition, the Potency result in [8] was “inactive”. Also, the outcome in assay [3] and in assay [9] was inactive.

Turning to `CC1(C)[C@H](C=C(Cl)Cl)[C@@H]1C(=O)O[C@@H](C#N)c1cccc(Oc2ccccc2)c1`, the Potency entry in assay [1], in assay [4], in assay [10], in [6] and in [8] was “inactive” each time. Moreover, the result in [3] was inactive. For the same compound, the Potency in assay [7] was 54.5 µM (active).

Regarding `O=C(O)c1ccccc1C(=O)Nc1cccc2ccccc12`, the Potency result in assay [1], in [2], in assay [4], in assay [10], in [6] and in [7] was “inactive” in each case. The Potency result in assay [8] is “inactive”. In addition, the compound was classed as inactive in assay [3].

For the compound `Clc1cc(C(Cl)(Cl)Cl)cnc1Cl`, the Potency result in [1], in [2], in assay [4], in assay [6], in assay [7] and in assay [8] was “inactive” throughout. The outcome in assay [3] and in [9] was inactive. In addition, the Potency in assay [10] was 11 µM (active).

With `CC1Sc2c(C(=O)O)c(=O)c3cc(F)c(N4CCNCC4)cc3n21` (stereo not drawn), the Potency result in assay [1], in assay [2], in assay [4], in [10], in [6] and in assay [7] was “inactive” each time. For the same compound, the Potency result in assay [8] is “inactive”. For the same compound, the compound was called inactive in assay [3] and in assay [9].

In the case of `O=S(=O)(Cl)c1ccccc1`, the Potency result in assay [1], in assay [2], in assay [4], in assay [10], in assay [6] and in assay [8] was “inactive” each time. Also, the compound was called inactive in assay [3] and in assay [9].

As for `Cc1ccccc1CCl`, the Potency entry in assay [1], in assay [2], in assay [4], in assay [10], in assay [6] and in [7] was “inactive” throughout. For the same compound, the call in assay [3] and in [9] was inactive.

Turning to `CCC(Cl)CCl` (stereo not drawn), the Potency result in assay [1], in assay [2], in assay [4], in assay [10], in [6] and in assay [7] was “inactive” throughout. For the same compound, the Potency entry in assay [8] is “inactive”. The call in assay [3] and in assay [9] was inactive.

With `CCCCc1c(C)nc(NCC)nc1OS(=O)(=O)N(C)C`, the Potency entry in assay [1], in assay [2], in assay [4], in assay [10], in assay [6] and in assay [8] was “inactive” in each case. The outcome in assay [3] and in [9] was inactive.

Turning to `CS/C(C)=N/OC(=O)N(C)SN(C)C(=O)O/N=C(\C)SC`, the Potency entry in [1], in [2], in assay [4], in assay [10] and in [8] was “inactive” in each case. In addition, the compound was classed as inactive in assay [3]. For the same compound, the Potency in assay [6] is 43.3 µM (active); in assay [7], 38.6 µM (active).

These data come from PubChem BioAssay (Tox21).
